{
  "source": "PubChem BioAssay (NCATS)",
  "note": "Records with an inconclusive call do not appear. Where a structure was tested more than once in an assay, its records may differ in their call. Values without a mark were called inactive. Active and inactive are the calls of the source. Calls follow the shape of the dose curve; as a rule, active = well fitted inhibition curve with a large enough effect; inconclusive = small, poorly fitted or top-dose-only effect; inactive = no such curve, though single readings can be large or run the other way. % is scaled to controls: 0 for no effect and ±100 for the full control effect; potency is read from the fitted curve at half-maximal effect.",
  "data": [
    {"target": "Cytochrome P450 3A4 (Homo sapiens) (UniProt P08684)", "sequence (P08684 whole entry, looked up)": "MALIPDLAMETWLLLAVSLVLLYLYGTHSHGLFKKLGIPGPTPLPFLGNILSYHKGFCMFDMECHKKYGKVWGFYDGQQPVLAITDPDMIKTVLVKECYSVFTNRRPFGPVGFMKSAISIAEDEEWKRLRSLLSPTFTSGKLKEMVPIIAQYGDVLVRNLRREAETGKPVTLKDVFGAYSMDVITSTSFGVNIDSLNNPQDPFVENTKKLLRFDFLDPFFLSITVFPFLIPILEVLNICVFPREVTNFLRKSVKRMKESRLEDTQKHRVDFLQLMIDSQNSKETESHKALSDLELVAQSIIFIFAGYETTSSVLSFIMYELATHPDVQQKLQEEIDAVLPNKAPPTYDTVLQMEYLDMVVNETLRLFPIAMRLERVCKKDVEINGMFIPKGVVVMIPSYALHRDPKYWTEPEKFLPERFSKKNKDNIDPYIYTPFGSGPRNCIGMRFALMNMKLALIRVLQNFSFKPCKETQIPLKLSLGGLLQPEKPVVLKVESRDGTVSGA", "experiment": "qHTS Assay for Inhibitors and Substrates of Cytochrome P450 3A4 (AID 884); also: nearly all actives have a fitted effect of over 50% in size", "conditions": "recombinant CYP3A4, Luciferin-PPXE luminescence; series mostly up to 57.1 µM; activity change, negative = inhibition: at the top concentration", "how_it_was_run": "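Luminescent readout of luciferin produced by CYP3A4 (20 nM) dealkylation of Luciferin-PPXE, 25 uM (its KM). NADPH-driven reaction ran 60 min at RT after 10 min compound preincubation; data scaled to 57 uM ketoconazole as 100% inhibition.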", "values": [
      {"smiles": "Cn1c(=O)c(C(=O)COC(=O)c2cc(C(F)(F)F)nc3ccccc23)c(N)n(Cc2ccccc2)c1=O", "activity change, negative = inhibition": "2.97%"},
      {"smiles": "O=C(O)c1ccc(NS(=O)(=O)c2ccsc2C(=O)O)cc1", "activity change, negative = inhibition": "-21.7%"},
      {"smiles": "O=Cc1ccc(B(O)O)cc1", "activity change, negative = inhibition": "-5.49%"},
      {"smiles": "CN(C)/C=N/c1cc(=O)n(C)c(=O)n1CC1CC1", "activity change, negative = inhibition": "-22.2%"},
      {"smiles": "COC(=O)c1ccc(C23CC4(C2)[C@H](CN(Cc2ccc(-c5ccccc5)cc2)[C@@H]4c2ccccc2)C3c2ccc(Cl)nc2)cc1", "note": "(stereo partly specified)", "activity change, negative = inhibition": "-20.2%"},
      {"smiles": "CCC1=C2CC[C@H]3C(=O)N(C)C(=O)[C@H]3[C@H]2[C@@]2(C)C(=O)N(CC3CC3)C(=O)N2C1=O", "activity change, negative = inhibition": "-23.7%"},
      {"smiles": "CC1=C(C(=O)OCc2ccccc2)C(C2CC2)NC(=O)N1CCCCCC(=O)O", "note": "(stereo unspecified)", "activity change, negative = inhibition": "-19.6%"},
      {"smiles": "N=C(N)c1ccc(N2CCN(C3CCN(CC(=O)O)CC3)CC2)cc1", "activity change, negative = inhibition": "-7.22%"},
      {"smiles": "O=C(O)/C=C/c1cccc(B(O)O)c1", "activity change, negative = inhibition": "-21.7%"},
      {"smiles": "COC(=O)c1cccc(C23CC4(C2)[C@H](CN(Cc2ccc(-c5ccccc5)cc2)[C@@H]4c2ccccc2)C3c2ccc(Cl)nc2)c1", "note": "(stereo partly specified)", "activity change, negative = inhibition": "-26.5%"},
      {"smiles": "C[C@@]1(O)C(O)[C@@H](CO)O[C@H]1n1cnc2c(NC3CCCC3)nc(Cl)nc21", "note": "(stereo partly specified)", "activity change, negative = inhibition": "-29.2%"},
      {"smiles": "CCCCCCCCCCCCCCCC(=O)NCCc1ccc(O)c(O)c1", "activity change, negative = inhibition": "-24.9%"},
      {"smiles": "OB(O)c1ccc(Cl)s1", "activity change, negative = inhibition": "-11.6%"},
      {"smiles": "CC(C)=CCC/C(C)=C/CO/N=C1/C[C@@H](O)[C@@H](O)[C@@H]2[C@@H]3C(=O)N(Cc4ccc5c(c4)OCO5)C(=O)[C@H]3CC[C@H]12", "Potency": "1580 nM (active)"},
      {"smiles": "COC(=O)C1=C(C)N(Cc2ccccc2)C2=C(C(C)=O)C(c3ccccc3)[C@@](O)(C(=O)OC)C(=O)N2C1c1ccccc1", "note": "(stereo partly specified)", "Potency": "3980 nM (active)", "activity change, negative = inhibition": "-19% [at 11.4 µM]"}
    ]}
  ]
}
